Screening data deposited in PubChem by National Center for Advancing Translational Sciences (NCATS).
ATXN2 expr inh: inhibitors of ATXN2 expression; HEK-293 ATXN2-luciferase reporter, luminescence, 24 h; Potency, µM (doses to about 57 µM), inactives show at the highest dose activity change, negative = inhibition, actives largely listed as inhibitors; 0.72% of 360,000 active; AID 1745845; note: potency is the fitted concentration of half-maximal effect; % is set by controls: 0 for no effect and ±100 for the full control effect; nearly all actives have a fitted effect of over 55% in size
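ATXN2-luciferase reporter cells (luciferase flanked by upstream and downstream ATXN2 gene portions) were treated 24 h at 37 °C with compounds at up to 57 uM. SteadyGlo luminescence gave expression; GF-AFC fluorescence gave viability.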
ATXN viability: reduces viability in counter-screen for ATXN expression inhibitors. S2 cells (HEK-293 line with an ATXN2-luciferase reporter) viability, CellTiter-Fluor protease fluorescence, 24 h. Potency, µM (highest dose often 56.7 µM), actives largely listed as cytotoxic. 0.49% of 400,000 active. AID 651635; note: potency is the fitted concentration of half-maximal effect; nearly all actives have a fitted effect of over 40% in size
HepG2 tox: kills HepG2 cells in TGF-b inhibitor counter-screen; HepG2 CAGA-GFP viability, ATP luminescence, 18 h; Potency, µM (doses to about 46.1 µM), for inactives: at the highest dose activity change, negative = cytotoxicity, actives largely listed as cytotoxic; 0.76% of 410,000 active; note: potency is the fitted concentration of half-maximal effect
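HepG2 CAGA-GFP cells (1000/well, DMEM with 1% FBS) received compound, then TGF-beta at 500 pg/mL final, and were incubated 18 hours at 37 degrees C. Viability was read by CellTiter-Glo luminescence. Media-only wells were set as complete cell-killing and DMSO as no toxicity.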
TGFb inhibitor: blocks TGF-b signaling; HepG2 CAGA-GFP TGF-b/SMAD3 reporter, GFP fluorescence, 18 h; TGF-beta stimulated, 500 pg/mL final; Potency, µM (top dose mostly 46.1 µM), for inactives: top-dose activity, negative = inhibition, hits mostly inhibitors; 1.2% of 410,000 active; note: potency is the fitted concentration of half-maximal effect; % is set by controls: 0 for no effect and ±100 for the full control effect; nearly all actives have a fitted effect of over 65% in size
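First, reporter cells (HEPG2 CAGA-GFP) rested 2 h at 37 degrees C. Next, compounds were pinned in and TGF-beta added to 500 pg/mL final. After 18 h, GFP was imaged per cell and summed per well.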
DRD3 agonist: agonists of human D3 dopamine receptor. max activation, %. 0.58% of 410,000 active. P35462. AID 652048. D3R DiscoveRx beta-arrestin cells, luminescence, 90 min; in the data active = max activation above about 30%; note: 0% is about no effect
Target sequence (P35462 whole entry, looked up): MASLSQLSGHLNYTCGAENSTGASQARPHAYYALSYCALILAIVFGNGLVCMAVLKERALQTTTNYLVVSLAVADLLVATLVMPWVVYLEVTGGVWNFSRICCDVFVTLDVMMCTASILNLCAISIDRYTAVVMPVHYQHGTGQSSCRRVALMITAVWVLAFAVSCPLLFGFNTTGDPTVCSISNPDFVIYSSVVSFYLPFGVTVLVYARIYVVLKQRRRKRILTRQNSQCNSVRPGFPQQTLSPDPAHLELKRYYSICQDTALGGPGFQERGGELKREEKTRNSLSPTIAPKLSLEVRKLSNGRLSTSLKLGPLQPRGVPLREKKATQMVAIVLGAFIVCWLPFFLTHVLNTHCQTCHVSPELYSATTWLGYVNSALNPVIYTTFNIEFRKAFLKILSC
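Agonist mode: compounds and dopamine controls were applied to plated cells for 90 min at 37 degrees C after an overnight attachment at 1500 cells/well. Luminescent read-out followed 30 - 60 minutes at room temperature with DiscoveRx detection reagent.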
DRD3 antagonist: blocks the human D3 dopamine receptor; P35462; D3R cells, DiscoveRx beta-arrestin luminescence, antagonist mode; stronger effect = lower value; max response, negative = inhibition, %; 2.5% of 360,000 active; in the data active = max response below about -50%; inconclusive = no clear call, values can overlap the other calls; note: % is set by controls: 0 for no effect and ±100 for the full control effect
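Cells plated overnight at 1500 cells/well, then exposed to library compounds with dopamine controls for 90 minutes at 37 degrees C. DiscoveRx reagent added for 30–60 minutes at room temperature; luminescence read, quantitative HTS format.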
Starred values were filed as active, the others as inactive; i = inactive; ? = inconclusive; nt = not tested or not shown. Shown are actives, neighbours in structure and some others; about 4.7% of the full set was active somewhere. Unless noted, calls come from the whole dose curve; as a rule, active = well fitted curve in the direction sought with a large enough effect; inconclusive = small, poorly fitted or top-dose-only effect, or another doubt; inactive = no such curve, though single readings can be large; an effect the other way counts as inactive or inconclusive.

SMILES	ATXN2 expr inh	ATXN viability	HepG2 tox	TGFb inhibitor	DRD3 agonist	DRD3 antagonist
O=C1c2ccccc2-c2onc3ccc(Oc4ccccc4)c1c23	?	nt	-19.1%	?	-9.4	-116.3*
Cc1cc(OCCOCCNCc2ccccc2)ccc1C(C)C	nt	i	-69.7%	?	-1.2	16.8
COc1cccc(-c2cc(C(F)(F)F)nc(NCCc3ccccc3)n2)c1	9.3%	i	-23.1%	-24.7%	3.8	nt
COc1cc(NC(=O)Nc2nc(C(N)C(C)C)cs2)cc(OC)c1OC (configuration not stated)	-17.3%	?	-10.6%	-9.2%	5.9	4.6
COCCn1c(SCC(=O)Nc2cc(Cl)ccc2OC)nc2c([nH]c3ccccc32)c1=O	12.2%	i	-0.4%	28.3%	-4.1	nt
COc1ccc(-c2cnn3c4c(c(C)nc23)CCN4C(C)C)cc1OC	26.9%	i	-8.4%	20.7%	40.8*	32.6
O=C(/C=C/c1cccc([N+](=O)[O-])c1)NC(=S)Nc1ccc(CN2CCOCC2)cc1	5.7%	i	-3.6%	-9.5%	-56.2	-58.4*
Cc1cc(N(C)C)ccc1/C=C/c1ccnc2ccccc12	nt	nt	-2.2%	29.0%	nt	nt
Cc1ccc([N+](=O)[O-])c(OCCCN2CCC(Cc3ccccc3)CC2)c1	nt	?	-63.6%	?	-1.5	-95.5*
COc1cccc(C(=O)N(Cc2ccccc2)Cc2cc3cc4c(cc3[nH]c2=O)OCCO4)c1	-13.2%	i	-20.5%	-5.3%	33.4*	32.3
COC(=O)N=Nc1c(O)[nH]c2ccc(Br)cc12	-24.6%	i	9.8%	7.1%	-12.9	-24.8
COc1ccccc1OCCNS(=O)(=O)c1ccc2oc3ccccc3c2c1	-15.2%	i	-13.6%	?	17.7	7.7
Cc1cc(N(CCO)Cc2ccccc2)n2nc(-c3ccc(C(C)(C)C)cc3)nc2n1	14.2%	i	-2.0%	-27.9%	3.7	nt
COc1cc(=O)n2c(c1C(=O)N(C)Cc1nccs1)CCN(Cc1cccc(F)c1F)CC2	nt	i	nt	nt	nt	nt
O=[N+]([O-])c1ccccc1/C=N\N1CCN(Cc2ccccc2Cl)CC1	6.6%	i	-10.4%	-18.6%	-14.2	0.3
COc1cccc(NC(=O)C2CCN(Cc3cnn(-c4ccccc4)c3-n3cccc3)CC2)c1	?	?	-23.6%	-0.2%	-0.9	-50.1*
Cc1cccc(C)c1NC(=O)CCSc1nc(-c2ccc3c(c2)OCO3)cc(C(F)(F)F)n1	1.6%	i	-5.6%	8.4%	-13.6	nt
O=C1C(NS(=O)(=O)c2cccs2)=C(N2CCOCC2)C(=O)c2ccccc21	-20.7%	i	-157.9%	?	-3.8	-11.8
COC(=O)c1c(C)cc(O)c(C=O)c1O	2.0%	i	-15.3%	0.4%	-15.3	-52.8*
COc1ccc(C(=O)CC2(O)C(=O)Nc3c(Cl)ccc(Cl)c32)cc1 (configuration not stated)	-19.5%	nt	nt	nt	nt	nt
CC1(C)OC(=O)C(=CNc2ncccn2)C(=O)O1	7.4%	i	-2.8%	-1.7%	-16.0	-68.3*
COC1=C(Br)C(=O)c2ncccc2C1=O	15µM*	23.8µM*	-51.9%	?	-28.1	?
COc1ccccc1C(=O)NC1CC2CCCC(C1)N2Cc1ccccc1 (configuration not stated)	nt	?	11.5%	-4.2%	3.7	-111.6*
COc1cc(=O)n2c(c1C(=O)NC(C)c1ccco1)CCN(Cc1ccc3nsnc3c1)CC2 (configuration not stated)	nt	i	nt	nt	nt	nt
CC(C)(C)n1ncc2c(=O)n(Cc3ccccc3C#N)cnc21	nt	nt	6.3%	-4.8%	nt	nt
SMILES	ATXN2 expr inh	ATXN viability	HepG2 tox	TGFb inhibitor	DRD3 agonist	DRD3 antagonist
Cc1c(NC(=O)CSc2nnc(-c3cccc(Cl)c3)o2)c(=O)n(-c2ccccc2)n1C	2.8%	i	1.3%	-12.5%	-5.8	-71.6*
Cc1cc(C)n(-c2cccc(C(=O)NCC3Cc4cccc(-c5ccccn5)c4O3)c2)n1 (configuration not stated)	nt	i	nt	nt	nt	nt
CN1CCN(C2Cc3cc(F)ccc3Sc3ccc(Cl)cc32)CC1 (configuration not stated)	nt	?	-104.9%	31.6µM*	-21.8	-119.7*
CC[N+]1(CC(=O)c2ccc(I)cc2)CCCCC1	nt	nt	2.7%	-1.9%	nt	nt
Cc1cccc(C)c1OCC(O)CNC(C)(C)C (configuration not stated)	-2.7%	i	-10.9%	0.0%	-0.3	-51.1*
O=[N+]([O-])c1cc(C(F)(F)F)ccc1NC1CCN(Cc2ccccc2)C1 (configuration not stated)	-29.1%	i	-17.4%	-13.7%	-27.5	-74.4*
Cc1ccc(C)c(OCCCN2CCNCC2)c1	-10.8%	i	4.9%	14.5%	-1.2	1.6
C(=C\c1ccccc1)/CN1CCN(C(c2cc3ccccc3o2)c2nnnn2Cc2ccccc2)CC1 (configuration not stated)	0.8%	i	-25.6%	-10.6%	-14.7	-103.9*
Cc1c(CCCN)c2ccccc2n1Cc1ccccc1	?	?	15.8µM*	?	-4.4	1.8
O=C(NCc1nc2ccccc2[nH]1)C1=C[C@@H](c2ccc(Br)cc2)C[C@@H](OCc2ccc(CO)cc2)O1	0.0%	?	-57.2%	12.6µM*	-15.8	33.1
O=C1C(Cl)=C(NCCN2CCOCC2)C(=O)c2ccccc21	-35.8%	?	17.8µM*	?	6.7	-10.0
COC(=O)C1=C(C(=O)c2ccccc2)C(c2ccccc2)n2nnnc2N1 (configuration not stated)	?	20µM*	-18.6%	-1.0%	3.1	-3.0
CCn1c(-c2cccnc2)nc2cc(NC(=O)COC)cc(C(=O)N3CCOc4ccccc4C3)c21	nt	i	nt	nt	nt	nt
CCOCCCN(C)C1CCN(C(=O)c2oc3ccccc3c2NC(=O)Cc2ccc(F)cc2)CC1	-12.3%	i	-14.0%	-3.9%	-18.3	-70.8*
CCn1c(SCCN2CCCCC2)nnc1-c1ccc(S(=O)(=O)N2CCOCC2)cc1	-1.8%	i	1.1%	1.0%	-8.2	-74.0*
CC(C)=CCC1=C(OCC(=O)O)C(=O)c2ccccc2C1=O	nt	?	11.2µM*	14.1µM*	-12.2	?
O=C(NC(=S)Nc1ccc(CN2CCOCC2)cc1)c1ccc([N+](=O)[O-])cc1	-11.2%	i	-15.9%	-20.5%	-7.2	-50.1*
